Bioassay records from PubChem BioAssay.
The list is not random: actives were taken first. Their share in the collection is about 7.9%.
HCMV inh: qHTS Assay for inhibitors of the human cytomegalovirus (HCMV); HFF cells, HCMV-luciferase reporter, 72 h; active compounds read low; activity change, negative = inhibition, % at 57.5 µM; hit rate 4.5% among 410,000; AID 1259415, 2018; in the data active means activity change below about -60%; inconclusive means no clear call, values can overlap the other calls; inactive means above about -39%
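Two compound doses tested in HFFs infected with HCMV-luciferase, MOI 1 PFU/cell, 72 h at 37C. Lysate luminescence read with OneGlo; data normalized against buffer-only and 10uM Salinomycin inhibitor controls.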
HCV inh: qHTS Assay for Inhibitors of Hepatitis C Virus (HCV) | Huh7.5.1 HCVcc-Cre infection, luciferase reporter, 44 h | Potency, µM (doses to about 41.8 µM), without a hit: at the top dose activity change, negative = inhibition, actives largely listed as inhibitors | hit rate 3.4% among 340,000 | AID 651820, 2012; active means well fitted inhibition curve with a large enough effect; inconclusive means small, poorly fitted or top-dose-only effect, or another doubt; inactive means no such curve, though single readings can be large or run the other way; further: potency means the concentration at half of the fitted maximal effect
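1,000 cells/well; 4 h culture; + compound; + HCVcc-Cre (~0.5 moi); 44 h; luciferase substrate, RT 15 min; read 15 sec.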
MARV entry inh: qHTS for inhibitors of binding or entry into cells for Marburg Virus; Potency, µM (highest dose often 37.8 µM), inactives show at the highest dose activity change, negative = inhibition, hits mostly inhibitors; AID 540276, 2011; hit rate 1.8% among 300,000; Marburg virus pseudotyped entry inhibition, cell reporter; calls by dose curve; tested in HEK293 cells; further: potency means the concentration at half of the fitted maximal effect
FMDV antiviral: High Throughput Screening for Foot and Mouth Disease Virus Antivirals; hit rate 1.2% among 410,000; AID 1159524, 2015; Potency, µM (doses to about 57.9 µM), without a hit: top-dose activity change, negative = inhibition, actives largely listed as inhibitors; FMDV antiviral cell-based qHTS; calls by dose curve; tested in HEK293T cells; further: read-out not given here; potency means the concentration at half of the fitted maximal effect; nearly all actives have a fitted effect of over 45% in size
LASV entry inh: qHTS for Inhibitors of binding or entry into cells for Lassa Virus | Lassa virus pseudotype entry inhibition, cell reporter | Potency, µM (top dose mostly 37.9 µM), for inactives: top-dose activity change, negative = inhibition, actives largely listed as inhibitors | hit rate 1.2% among 300,000; calls by dose curve; tested in HEK293 cells; further: potency means the concentration at half of the fitted maximal effect; nearly all actives have a fitted effect of over 50% in size
* = called active by the depositor; ? = inconclusive; nt = no result shown; [ ] = remark or other dose. On the % scale 0 is the no-effect control and ±100 the full control effect.

SMILES | HCMV inh | HCV inh | MARV entry inh | FMDV antiviral | LASV entry inh
O=C(Nc1ccc2[nH]ccc2c1)c1ccc(F)cc1 | 116.7 | -10.5% | nt | -55.6% | nt
CCN(CC(=O)Nc1ccc(OC)c(OC)c1)CC(=O)Nc1ccccc1C(F)(F)F | -28.8 | -27.2% | -1.8%[46.1 µM] | -17.4% | -26.9%[46.1 µM]
O=C(Cn1cnc2cc([N+](=O)[O-])ccc2c1=O)N1CCN(S(=O)(=O)c2ccccc2)CC1 | 3.3 | -14.7% | ? | -24.6% | -16.8%[46.1 µM]
O=C(c1ccco1)c1cn(CC(=O)N2CCCc3ccccc32)c2ccccc12 | 33.3 | 11.2µM* | ? | ? | -2.4%
CN(C)CC(C)(O)c1ccc2c(c1)CN(Cc1cccn1-c1ncccn1)CCO2 (stereo unspecified) | nt | nt | nt | -10.0% | nt
Cc1cc(C)nc(-n2ncc3c2CC(c2ccccc2)CC3=O)n1 (stereo unspecified) | ? | 9.4% | -3.6%[46.1 µM] | -25.0% | ?
O=C(Nc1cccc2ccccc12)NC1Cc2ccccc2C1 | -3.9 | -3.9% | ? | 26.4% | 4.6%
COc1ccc2oc(C(=O)NCC(c3ccco3)N(C)C)c(C)c2c1 (stereo unspecified) | -0.2 | -22.1% | 0.3% | 55.4% | -7.0%[46.1 µM]
CCOc1cc(C(=O)OCc2cc(=O)n3nc(CC)sc3n2)cc(OCC)c1OCC | 3.6 | nt | nt | -7.5% | -19.3%[46.1 µM]
CCN(C(=O)COC(=O)CCCOc1ccccc1)c1c(N)n(Cc2ccccc2)c(=O)[nH]c1=O | -17.3 | 0.4% | nt | -17.2% | nt
COc1ccc(/C=C(\NC(=O)c2ccccc2)C(=O)NCCN2CCOCC2)cc1 | -34.9 | 17.5% | ? | -9.0% | 4.9%[46.1 µM]
N#Cc1ccc(C2=NC(C(F)(F)F)(C(F)(F)F)c3c(n(Cc4ccco4)c(=O)[nH]c3=O)N2)cc1 | -85.1* | 4.4% | -0.7% | -10.9% | 14.6%
COc1ccccc1C(=O)Nc1cc(Cl)ccc1-n1cncn1 | 42.4 | ? | -3.2%[46.1 µM] | -11.8% | -10.2%[46.1 µM]
O=C(NCC(c1ccco1)N1CCN(c2ccc(F)cc2)CC1)OCc1ccccc1 (stereo unspecified) | 13.0 | ? | ? | -29.6% | 1.26µM*
Cc1nn(Cc2cccc(C(=O)NC34CC5CC(CC(C5)C3)C4)c2)c(C)c1Br | -39.3 | 14.1µM* | ? | ? | ?
Cc1ccccc1C(O)c1cccnc1 (stereo unspecified) | -60.7* | 14.8% | 15.5% | -23.8% | 17.7%
Cc1c(C)c(C)c(S(=O)(=O)Nc2ccc3[nH]c(=O)[nH]c3c2)c(C)c1C | -23.6 | -14.7% | -20.1% | -14.9% | 9.1%
COc1cc(C2c3c(-c4c(C)cc(C)cc4O)n[nH]c3C(=O)N2CCCOC(C)C)cc(OC)c1OC (stereo unspecified) | 1.7 | nt | ? | 7.2% | ?
CN(C)C=C1C(=O)N(C2CCCCC2)C(=O)N(C2CCCCC2)C1=O | 32.9 | 13.4% | -22.7% | 17.8µM* | ?
Cn1c(NCC(O)CO)nc2c1c(=O)n(Cc1ccc(Cl)c(Cl)c1)c(=O)n2C (stereo unspecified) | -31.0 | 0.9% | ? | ? | 3.9%
CC(=O)/C(=N\Nc1ccccc1)Sc1cccc2cccnc12 | 9.8 | ? | -12.7% | -22.0% | 1.2%
COc1ccc(-c2csc(C3=C(O)CN(Cc4ccc(S(N)(=O)=O)cc4)C3=N)n2)cc1OC | -6.6 | -16.3% | 1.5% | 2.8% | 2.1%
COC(=O)[C@@H]1[C@@H](C)N(Cc2ccccc2)C(=O)N[C@H]1c1cccc(C(F)(F)F)c1 | -19.8 | 2.82µM* | -19.4%[14.2 µM] | 0.0% | nt
COc1ccc(CCN2C(=O)CS/C2=N/NC(=O)c2ccccc2F)cc1OC | 5.5 | 9.6% | -7.3% | -31.6% | 0.2%
CCCOc1ccccc1C(=O)Nc1nc2c(s1)CCCC2 | -63.7* | nt | ? | -12.9% | ?
SMILES | HCMV inh | HCV inh | MARV entry inh | FMDV antiviral | LASV entry inh
CC(C)C(=O)Nc1cccc(NC(=O)c2cccc([N+](=O)[O-])c2)c1 | -10.0 | -22.6% | 2.1% | -2.8% | 1.9%
C=CCn1c(SCc2ccc(C#N)cc2)nnc1-c1ccccc1 | -29.3 | 12.9% | -7.6% | -21.9% | 6.5%
O=C(NCc1ccccc1)C1=C[C@@H](c2csc3ccccc23)C[C@@H](OCCCCO)O1 | -97.1* | -20.3%[8.37 µM] | nt | 28.7% | nt
Cc1cc(SCc2cccc(C(F)(F)F)c2)nc(=O)[nH]1 | nt | 11.8% | nt | 1.7% | nt
COc1ccc(/C=N/NC(=S)Nc2cccc(C(=O)O)c2)cc1 | 21.5 | -1.4% | ? | -0.8% | ?
O=C1C(=Cc2cccc(O)c2O)SC(=S)N1CCCN1CCOCC1 | -97.5* | nt | nt | 0.0% | nt
N#C/C(C(=O)N1CCOCC1)=C1\S[C@H](Cc2ccccc2)C(=O)N1c1ccccc1 | nt | nt | 20.1% | nt | nt
O=C(NCCN1CCN(c2ccccc2)CC1)Nc1cccc(Cl)c1 | -1.4 | -12.1% | -32.7% | -13.4% | ?
O=C(Nc1cccc(-c2csc(Nc3ccc(Cl)cc3)n2)c1)c1cccc(C(F)(F)F)c1 | -32.7 | 3.16µM* | nt | ? | nt
Cc1ccc2nc(-c3ccc(NC(=O)CSc4ccccc4)cc3)[nH]c2c1 | ? | 11.2µM* | ? | nt | ?
COc1ccc(NC(=O)Cn2c(=O)n(Cc3ccco3)c(=O)c3sc4ccccc4c32)cc1Cl | -20.4 | nt | 3.6%[46.1 µM] | -6.6% | -5.3%[46.1 µM]
CNc1nc(-c2ccc3c(c2)CCN3C(=O)c2ccccc2C)cs1 | -34.9 | ? | ? | 7.5% | ?
COc1ccc(/C=N/NC(=O)c2cccc([N+](=O)[O-])c2)c2ccccc12 | -26.6 | ? | nt | -27.9% | nt
COc1ccc(N(C)S(=O)(=O)c2cccc(C(=O)Nc3ccc(OC)nc3)c2)cc1 | -67.6* | ? | -22.1% | nt | -26.8%
COc1ccc(NC(=O)c2cc3c(Cl)nc4ccccc4c3s2)cc1OC | -82.9* | ? | ? | ? | -9.5%
COc1ccccc1CCn1cnc(Cc2cccc(F)c2)c1C(C)C | ? | nt | nt | 22.4µM* | nt
c1ccc(Cc2nnc3n2CCN(Cc2cnc(-c4ccccc4)s2)CC3)cc1 | nt | nt | nt | -19.2% | nt
COc1ccc(C(=O)NC(=S)N2CCOCC2)cc1OC | 24.8 | 5.6% | nt | -5.0% | nt
CCN1/C(=C/c2ccc3cc(C)ccc3[n+]2C)Sc2ccc3sccc3c21 | -95.6* | ? | nt | -18.5% | nt
CCOC(=O)/C=C/S(=O)(=O)c1ccc(NC(C)=O)cc1 | -98.9* | ? | -27.6% | ? | -27.3%
